HP1b chromo inh – inhibitors of HP1-beta chromodomain binding to methylated histone tails; 0.56% of 390,000 active; Potency, µM (top dose mostly 114 µM), for inactives: top-dose activity change, negative = inhibition, usual class: inhibitors; AlphaScreen HP1-beta / biotin-H3K9me3 peptide binding; P83916; further: potency means the concentration at half of the fitted maximal effect; nearly all actives have a fitted effect of over 70% in size
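AlphaScreen: HP1-beta (50 nM) preformed 30 min with biotin-H3(1-18)K9me3 peptide (50 nM) in PBS pH 7.4, 0.01% Tween-20. Compound added for 30 min at RT, then streptavidin donor/nickel chelate acceptor beads (10 ug/mL) for 30 min.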
JMJD2A Tudor – inhibitors of human JMJD2A Tudor domain; Potency, µM (highest dose often 114 µM), without a hit: top-dose activity change, negative = inhibition, most hits filed as inhibitors; AlphaScreen JMJD2A-Tudor / H3K4me3 peptide binding; O75164; 4.4% of 390,000 active; AID 504339; further: potency means the concentration at half of the fitted maximal effect; on the % scale 0 is the no-effect control and ±100 the full control effect; nearly all actives have a fitted effect of over 50% in size
GCN5L2 inh – GCN5L2 (KAT2A) acetyltransferase inhibition. Q92830. GCN5L2 HAT assay, ThioGlo1 CoA-SH fluorescence. Potency, µM (series often up to 58.9 µM), without a hit: top-dose activity change, negative = inhibition, usual class: inhibitors. 0.21% of 390,000 active; further: potency means the concentration at half of the fitted maximal effect; on the % scale 0 is the no-effect control and ±100 the full control effect
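Titration-based screen in which CoA formation is detected via maleimide probe ThioGlo1 (50uM) turning fluorescent on thiol reaction; substrates H3(1-25) 75uM and acetyl-CoA 70uM, GCN5L2 20nM, 20 min incubation at room temperature.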
BAZ2B inh – blocks human BAZ2B; Potency, µM (highest dose often 114 µM), inactives show top-dose activity change, negative = inhibition, usual class: inhibitors; 4.4% of 360,000 active; AlphaScreen BAZ2B-H3K14Ac peptide displacement; Q9UIF8; further: potency means the concentration at half of the fitted maximal effect; on the % scale 0 is the no-effect control and ±100 the full control effect; nearly all actives have a fitted effect of over 60% in size
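BAZ2B 50 nM plus b-H3(5-23)K14Ac 50 nM, PBS pH 7.4/0.01% Tween-20, 30 min RT; compound added (max 110 uM), 30 min RT; streptavidin donor/Ni-chelate acceptor beads 10 ug/mL final, 20 min dark; AlphaScreen read.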
PLK1 PBD inh – PLK1 (human) polo-box domain binding inhibition; P53350; Plk1 PBD binding of FITC phosphopeptide, fluorescence polarization; Potency, µM, without a hit: max response, negative = inhibition, usual class: inhibitors; 2.8% of 360,000 active; further: potency means the concentration at half of the fitted maximal effect; series mostly up to about 57 µM; on the % scale 0 is the no-effect control and ±100 the full control effect; nearly all actives have a fitted effect of over 65% in size
Target sequence (P53350 whole entry, looked up, the tested form may be a part): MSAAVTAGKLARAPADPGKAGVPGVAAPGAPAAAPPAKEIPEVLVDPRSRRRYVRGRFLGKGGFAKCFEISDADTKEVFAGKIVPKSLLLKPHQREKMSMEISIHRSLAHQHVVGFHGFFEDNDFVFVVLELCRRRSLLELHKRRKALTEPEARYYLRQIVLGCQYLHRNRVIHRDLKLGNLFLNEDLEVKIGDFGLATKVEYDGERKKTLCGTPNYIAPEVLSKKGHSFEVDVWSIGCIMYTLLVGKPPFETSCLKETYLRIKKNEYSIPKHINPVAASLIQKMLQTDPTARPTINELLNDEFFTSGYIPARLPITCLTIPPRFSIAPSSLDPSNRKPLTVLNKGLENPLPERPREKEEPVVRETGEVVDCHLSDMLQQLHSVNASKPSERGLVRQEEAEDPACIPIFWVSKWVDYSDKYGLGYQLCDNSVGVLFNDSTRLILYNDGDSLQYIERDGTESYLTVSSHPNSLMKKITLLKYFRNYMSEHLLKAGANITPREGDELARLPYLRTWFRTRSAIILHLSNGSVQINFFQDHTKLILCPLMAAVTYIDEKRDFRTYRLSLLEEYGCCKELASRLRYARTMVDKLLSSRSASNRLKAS
PI5P4Ka inh – PI5P4K alpha (human) kinase inhibition | P48426 | PI5P4Kalpha enzyme, ADP-Glo luminescence, 60 min; stronger effect = lower value | max response, % | 1.2% of 330,000 active | AID 652105; active means max response of -50% or lower; inconclusive means between -30% and -50%; inactive means -30% or higher; further: value at the top dose of about 77 µM; on the % scale 0 is the no-effect control and ±100 the full control effect
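Single end-point luminescence (ADP-Glo) quantified ADP from PI5P4Kalpha turnover; ATP 5 microM final, 1 h at RT, 0.1% CHAPS and 0.28 mM EGTA in HEPES pH 7.4.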
* hit, by the source's call; [ ] = another dose, or the depositor's remark. The list is not random: actives were taken first. Their share in the collection is about 7%. Unless noted, the call rests on the fitted dose curve; in most records, active means well fitted curve in the direction sought with a large enough effect; inconclusive means small, poorly fitted or top-dose-only effect, or another doubt; inactive means no such curve, though single readings can be large; an effect the other way counts as inactive or inconclusive.

Results for [O-]/C(=C(\C(=S)NCc1ccc2c(c1)OCO2)[n+]1ccccc1)c1ccc(Cl)s1 ?
HP1b chromo inh: -10%; JMJD2A Tudor: -33%; GCN5L2 inh: -11%; BAZ2B inh: 45µM*; PLK1 PBD inh: inconclusive; PI5P4Ka inh: -1

How did CCNC(=S)N1CCN(Cc2ccccc2)CC1 do in these assays?
HP1b chromo inh: inconclusive; JMJD2A Tudor: 8.9µM*; GCN5L2 inh: -2%; BAZ2B inh: 50µM*; PLK1 PBD inh: -1%; PI5P4Ka inh: -5

Results for Cc1sc2ncnc(N/N=C/c3ccc(O)cc3)c2c1C ?
HP1b chromo inh: 10%; JMJD2A Tudor: -19%; GCN5L2 inh: -19%; BAZ2B inh: -30%; PLK1 PBD inh: -3%; PI5P4Ka inh: -12

Results for CCCSC1=N/C(=C\c2ccc([N+](=O)[O-])o2)C(=O)S1 ?
HP1b chromo inh: 35µM*; JMJD2A Tudor: 11µM*; GCN5L2 inh: inconclusive; BAZ2B inh: 13µM*; PLK1 PBD inh: 7.5µM*; PI5P4Ka inh: -70*

How did C/C=C/c1ccc(OCC(=O)O)c(OC)c1 do in these assays?
HP1b chromo inh: -5%; JMJD2A Tudor: -15%; GCN5L2 inh: -1%; BAZ2B inh: -16%; PLK1 PBD inh: -6%; PI5P4Ka inh: -3

Results for COc1ccc(-n2nc(C(=O)NCC(=O)Nc3ccc(F)cc3)c3ccccc3c2=O)cc1 ?
HP1b chromo inh: 8%; JMJD2A Tudor: 4%; GCN5L2 inh: -13%; BAZ2B inh: 10%; PLK1 PBD inh: 0%; PI5P4Ka inh: 4

What do the screens show for `Cc1cc(F)ccc1NS(=O)(=O)c1cccc2nsnc12`?
HP1b chromo inh: 42%; JMJD2A Tudor: -15%; GCN5L2 inh: -1%; BAZ2B inh: -32%; PLK1 PBD inh: -14%; PI5P4Ka inh: -7

What do the screens show for `CNC(=O)c1c(I)c(C(=O)NCC(=O)Nc2c(I)c(C(=O)O)c(I)c(C(=O)NCCO)c2I)c(I)c(N(C)C(C)=O)c1I`?
HP1b chromo inh: 28%; JMJD2A Tudor: -4%; GCN5L2 inh: -8%; BAZ2B inh: 8%; PLK1 PBD inh: -4%; PI5P4Ka inh: -3

What do the screens show for `CCN(c1cccc(C)c1)S(=O)(=O)c1nnc(NC(=O)c2cccs2)s1`?
HP1b chromo inh: inconclusive; JMJD2A Tudor: inconclusive; GCN5L2 inh: -6%; BAZ2B inh: 3.5µM*

What do the screens show for `Clc1ccc(N2CCN(Cc3c[nH]c4ncccc34)CC2)cc1`?
HP1b chromo inh: 12%; JMJD2A Tudor: inconclusive; GCN5L2 inh: -7%; BAZ2B inh: 6%; PLK1 PBD inh: -9%; PI5P4Ka inh: -1

How did O=C(O)c1ccc2cccnc2n1 do in these assays?
HP1b chromo inh: inconclusive; JMJD2A Tudor: 7.1µM*; GCN5L2 inh: -3%; BAZ2B inh: 28µM*; PLK1 PBD inh: -16%; PI5P4Ka inh: -4

Results for O=C(Oc1cccc([N+](=O)[O-])c1)c1ccc2c(=O)n3c(nc2c1)CCC3 ?
HP1b chromo inh: -11%; JMJD2A Tudor: inconclusive; GCN5L2 inh: -9%; BAZ2B inh: 50µM*; PLK1 PBD inh: -25%; PI5P4Ka inh: inconclusive

What do the screens show for `CCOc1cc(/C=C/C(=O)c2ccc(OC)c(CN3CCOCC3)c2)cc(Br)c1O`?
HP1b chromo inh: -37%; JMJD2A Tudor: inconclusive; GCN5L2 inh: -9%; BAZ2B inh: inconclusive; PLK1 PBD inh: 49%; PI5P4Ka inh: -2

What do the screens show for `O=C(c1csnn1)N1CCC2(CCCN(Cc3ccccc3)C2)CC1`?
GCN5L2 inh: 10%

How did CCCCC(=O)NNC(=S)NC(=O)c1cccc([N+](=O)[O-])c1 do in these assays?
HP1b chromo inh: inconclusive; JMJD2A Tudor: 22µM*; GCN5L2 inh: -18%; BAZ2B inh: inconclusive; PLK1 PBD inh: inconclusive

Results for Nc1c2c(nc3ccc(Br)cc13)N(c1ccccc1)CC2 ?
HP1b chromo inh: 50µM*; JMJD2A Tudor: 10µM*; GCN5L2 inh: -4%; BAZ2B inh: 40µM*; PLK1 PBD inh: -6%

Results for COc1cccc(N2CCN(CC(=O)NC3=Nc4ccccc4N=C(C)C3c3ccccc3)CC2)c1 (centres undefined) ?
HP1b chromo inh: -5%; JMJD2A Tudor: -28%; GCN5L2 inh: -6%; BAZ2B inh: -33%; PLK1 PBD inh: -12%; PI5P4Ka inh: 10

How did O=C(/C=C/c1ccco1)Nc1cccc(C(=O)Nc2ccccc2C(=O)O)c1 do in these assays?
HP1b chromo inh: -18%; JMJD2A Tudor: 79µM*; GCN5L2 inh: -28%; BAZ2B inh: inconclusive; PLK1 PBD inh: 21µM*; PI5P4Ka inh: -69*

What do the screens show for `O=C(CSCc1ccccc1)Nc1cccc(F)c1`?
HP1b chromo inh: 22%; JMJD2A Tudor: 45µM*; GCN5L2 inh: 31%; BAZ2B inh: 4%; PLK1 PBD inh: 3.4µM*; PI5P4Ka inh: -23

What do the screens show for `COCCn1c(C)cc(O)c(C(c2ccccc2)N2CCN(c3ccccc3F)CC2)c1=O` (centres undefined)?
HP1b chromo inh: 32%[57 µM]; JMJD2A Tudor: -3%; GCN5L2 inh: 5%; BAZ2B inh: inconclusive

Results for CC(CC1C(C#N)=C(N)SC(N)=C1C#N)c1ccccc1 (centres undefined) ?
HP1b chromo inh: 13%; JMJD2A Tudor: 56µM*; GCN5L2 inh: -4%; BAZ2B inh: -23%; PLK1 PBD inh: -16%; PI5P4Ka inh: -67*

How did O=C(O)CN(CC(=O)O)CC(=O)O do in these assays?
HP1b chromo inh: 46%; JMJD2A Tudor: 32µM*; PLK1 PBD inh: inconclusive; PI5P4Ka inh: inconclusive

What do the screens show for `COc1cccc(C2=NOC(C(=O)Nc3ccccc3SC)C2)c1` (centres undefined)?
HP1b chromo inh: -18%; JMJD2A Tudor: -5%[57.1 µM]; GCN5L2 inh: -14%; BAZ2B inh: 3%; PLK1 PBD inh: 30µM*; PI5P4Ka inh: 1

What do the screens show for `CC(C)c1ccc2occ(-c3nn[nH]n3)c(=O)c2c1`?
HP1b chromo inh: -3%; JMJD2A Tudor: 18µM*; GCN5L2 inh: 3%; BAZ2B inh: 56µM*; PLK1 PBD inh: -15%; PI5P4Ka inh: -1

What do the screens show for `Cc1ccc(C(c2nnnn2C2CCCCC2)N2CCc3ccccc32)cc1` (centres undefined)?
HP1b chromo inh: 11%; JMJD2A Tudor: -16%; GCN5L2 inh: 26%; BAZ2B inh: -34%; PLK1 PBD inh: 2%; PI5P4Ka inh: 8

What do the screens show for `CC(=O)NCC(=O)N(C)C(C(=O)Nc1ccc(C(C)C)cc1)c1ccccc1` (centres undefined)?
HP1b chromo inh: 18%; JMJD2A Tudor: -15%; GCN5L2 inh: -5%; BAZ2B inh: 4%; PLK1 PBD inh: -6%; PI5P4Ka inh: -1

What do the screens show for `COc1ccc(NC2C=CS(=O)(=O)C2)cc1` (centres undefined)?
HP1b chromo inh: 45%; JMJD2A Tudor: -16%; BAZ2B inh: -3%; PLK1 PBD inh: -19%; PI5P4Ka inh: -1

What do the screens show for `c1ccc(CN2CCN(Cc3c[nH]c4ccccc34)CC2)cc1`?
HP1b chromo inh: -2%; JMJD2A Tudor: -22%; GCN5L2 inh: -17%; BAZ2B inh: -34%; PLK1 PBD inh: 9%; PI5P4Ka inh: 3

Assay outcomes (PubChem)
